This note sets out measurements from PubChem BioAssay (EPA / NIEHS).

Structures are written as SMILES. Several values for one entry are separate records, joined by “and”; a condition that tells them apart may be missing. Identical values can stand only once. Where a structure was tested more than once in an assay, its records may differ in their call. Activity calls are given as the source filed them. How the source made its calls: active means hit-call score of the fitted dose curve at least 0.9, where 1 is the maximum; inactive means score below 0.9.

Read-out in the test: Interleukin 6 (IL6), IL6 (gene 3569)
Put plainly: BSK_BT_xIL6: BioMAP Diversity Plus: BT Assay for Interleukin 6 (IL6) Biomarker Activity (AID 2284228). The conditions noted are these: primary human B cells with PBMC. On the procedure:
BSK_BT is a cell-based, multiplexed-readout assay that uses B cell and peripheral blood mononuclear cells, a human vascular primary cell co-culture, with measurements taken at 24 hours after chemical dosing in a microplate: 96-well plate.BSK_BT_xIL6 is an assay component measured in the BSK_BT assay. It measures secreted IL-6 related to regulation of gene expression using LumineX xMAP technology.Data from the assay component BSK_BT_xIL6 was analyzed at the endpoint, BSK_BT_xIL6, in the positive analysis fitting direction relative to DMSO as the negative control and baseline of activity. Using a type of cytokine quantitation reporter, gain or loss-of-signal activity can be used to understand protein changes. To generalize the intended target to other relatable targets, this assay endpoint is annotated to the 'cytokine' intended target family, where the subfamily is 'interleukins'.
The levels of cell surface (or secreted, indicated by the prefix "s") biomarker endpoints were measured by ELISA. Overt cytotoxicity to cells in confluent adherent cultures (all systems other than the BT system) was assessed by measuring total protein levels using sulforhodamine B (SRB) staining in parallel cultures at the time of biomarker measurements, indicated as SRB endpoints. For proliferation assays for adherent cell types, individual cell types are cultured at sub-confluence and relative cell numbers quantified by SRB staining at time points optimized for each system (48 h: 3C and CASM3C systems; 72 h: BT and HDF3CGF systems; 96 h: SAg system). SRB was performed by staining cells with 0.1% SRB after fixation with 10% TCA and reading wells at 560 nm.Viability and proliferation of PBMC (T cells) was quantified by Alamar Blue reduction for the SAg and BT systems. For PBMC viability (referred to as PBMC Cytotoxicity within the assay endpoint names), cells were plated (75,000/well in a 96-well plate) and then chemical samples added for 1 h before addition of activators, SEB and TSST-1 (20 ng/mL final concentration each). Cells were incubated for 90 h. Then, Alamar Blue (20 uL/well) (Invitrogen, Cat DAL1100) was added for 6 h, and the plates were read with a fluorescence microplate reader at 546/580 nm (excitation/emission). For PBMC proliferation, cells were plated and activated as above but incubated for only 16 h prior to addition of Alamar Blue. Plates were read after 6 h.
Regarding `Nc1ccc(-c2ccc(N)c(N)c2)cc1N`, the outcome was inactive.
As for `O=[N+]([O-])C=Cc1ccccc1`, the concentration at half-maximal activity (AC50) (as a rule, the midpoint of the concentration-response curve, whichever way the signal moves) is 5.28 µM (active).
With `CC(C)CCCCCCCOC(=O)c1ccccc1C(=O)OCCCCCCCC(C)C`, the result was inactive.
On the same count and under the same terms, to `O=P1(NCCCl)OCCCN1CCCl` (stereo unspecified) belongs “inactive”; to `C=CCN(CC=C)C(=O)C(Cl)Cl`, “inactive”; to `O=S(=O)(c1ccccc1)c1ccccc1`, “inactive”.
Take `CC(C)CCCCCCCOP(=O)(Oc1ccccc1)Oc1ccccc1`: the half-maximal activity concentration (AC50) is 26.1 µM (active).
With `O=C1C=CC(=O)C=C1`, the concentration at half-maximal activity (AC50) was 11.3 µM (active) and 25.7 µM (active).
Turning to `CCCOC(=O)c1ccccc1C(=O)OCCC`, the result was inactive.
Regarding `O=c1[nH]c(Cl)c(Cl)cc1Cl`, the outcome was inactive.
For `Clc1ccc(-c2ccccc2)cc1`, the result was inactive.
`O=C1C(Cl)=C(Cl)C(=O)C(Cl)=C1Cl`: the AC50 was 30.3 µM (active).
Same read-out and setting: for `O=C(O)CCCc1ccc(N(CCCl)CCCl)cc1` the value was 14.8 µM (active) and 20 µM (active).
For the compound `Cc1ccc(OP(=O)(Oc2ccc(C)cc2)Oc2ccc(C)cc2)cc1` (tested in a mixture with another compound), the AC50 was 13.2 µM (active).
Consider `COCC(=O)N(c1c(C)cccc1C)N1CCOC1=O`, for which the outcome was inactive.
On to `c1ccc(Nc2ccc3ccccc3c2)cc1`, for which the half-maximal activity concentration (AC50) is 29.9 µM (active).
Turning to `COC(C)(C)CCC[C@H](C)C/C=C/C(C)=C/C(=O)OC(C)C`, the concentration at half-maximal activity (AC50) was 20 µM (active).
As to `CC1(C)[C@H](C(=O)O[C@H](C#N)c2cccc(Oc3ccccc3)c2)[C@@H]1C=C(Br)Br`, the outcome was inactive and the half-maximal activity concentration (AC50) is 15.2 µM (active).
Regarding `Oc1cc(Cl)ccc1Cl`, the outcome was inactive.
Same read-out and setting: for `CC(C)(C)C(=O)CCl` the value was “inactive”; for `CCc1cc(C)cc(CC)c1-c1c(OC(=O)C(C)(C)C)n2n(c1=O)CCOCC2`, “inactive”.
The same measure, in the same setting: for `CC(C)(C)C(O)C(Oc1ccc(-c2ccccc2)cc1)n1cncn1` (stereo unspecified) the value was “inactive”.
With `CC(=O)/C=C/c1ccccc1`, the AC50 is 20 µM (active).
The same measure, in the same setting: for `CCC(C)c1cc([N+](=O)[O-])cc([N+](=O)[O-])c1OC(=O)C=C(C)C` (stereo unspecified) the value was 20 µM (active).
The same measure, in the same setting: for `CNC(=O)Oc1cc(C)c(SC)c(C)c1` the value was 8.6 µM (active).
In the case of `C=CC(=O)OCC(CC)CCCC` (stereo unspecified), the outcome was inactive.
As to `O=c1c2ccccc2c(=O)c2c1cc(Cl)c1[nH]c3c([nH]c12)c(Cl)cc1c(=O)c2ccccc2c(=O)c13`, the outcome was inactive.
On to `CCCCCCCCCCCC#N`, for which the result was inactive.
Still for that read-out and setting: to `CC(C)COP(=O)(OCC(C)C)OCC(C)C` belongs “inactive”; to `CC(C)(c1cc(Cl)c(O)c(Cl)c1)c1cc(Cl)c(O)c(Cl)c1`, “inactive”.
